Measurements as given in PubChem BioAssay (NCI).
Compounds without any hit were thinned out: in the full panel of roughly 79,000, 15% have a hit. Cut-off read from the data, not from the text of the source: active = growth inhibition above about 70%; inactive = the rest. Where a SMILES comes first, the peptide text is derived from it. [ ]: non-standard residue; d: D form. The star is where a group is joined. ξ: configuration not given here. ξAsp(βξ-Me) = CC(C(=O)O)C(N)C(=O)O; X11 = CC(N*)C1NC(=O)C2CCCCN2C1=O; ξAbu(3ξ-NH2) = CC(N)C(N)C(=O)O; X10 = CCC(C)CCC/C=C/CC(=O)*

Experiments:
[1] = NCI Yeast Anticancer Drug Screen. Data for the rad50 strain (AID 155);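 note: 0% = growth of vehicle-only cultures of the same strain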; conditions: S. cerevisiae rad50 strain growth inhibition; at 50.0 µM; hits give high values
Outline: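 A DNA repair-deficient yeast mutant serves as the test organism; compound-induced growth inhibition is calculated against vehicle-treated cells.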

[2] = NCI Yeast Anticancer Drug Screen. Data for the mec2-1 strain (AID 157); conditions: S. cerevisiae mec2-1 strain, at 50.0 µM, hits give high values
Outline: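 Growth inhibition is read against vehicle-treated controls after compound exposure of the mec2-1 yeast strain, which is defective in DNA damage repair or cell cycle control.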

[3] = NCI Yeast Anticancer Drug Screen. Data for the sgs1 mgt1 strain (AID 161);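 note: 0% = growth of cultures given vehicle only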; conditions: S. cerevisiae sgs1 mgt1 strain, at 50.0 µM, hits give high values
Outline: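 Yeast cells carrying a defined DNA-repair defect were exposed to test compounds. Growth inhibition was measured relative to vehicle-treated controls.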

[4] = NCI Yeast Anticancer Drug Screen. Data for the cln2 rad14 strain (AID 165);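 note: 0% = growth equal to vehicle treated cultures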; conditions: S. cerevisiae cln2 rad14 strain, at 50.0 µM, hits give high values
Outline: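 Growth inhibition, relative to vehicle-treated controls, is the read-out. The test organism is a yeast strain with defined genetic alterations, cln2 rad14.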

[5] = NCI Yeast Anticancer Drug Screen. Data for the bub3 strain (AID 167); conditions: S. cerevisiae bub3 mutant strain, at 50.0 µM, hits give high values
Outline: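 Inhibition values come from growth of compound-treated mutant yeast normalised to vehicle-treated controls.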

[6] = NCI Yeast Anticancer Drug Screen. Data for the mlh1 rad18 strain (AID 175); conditions: S. cerevisiae mlh1 rad18 strain growth inhibition; at 50.0 µM; hits give high values
Outline: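 Cells of a genetically altered yeast strain, deficient in DNA damage repair, were treated with compound. Their growth was then compared with that of vehicle-treated cultures to give inhibition.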

Measured: growth inhibition

CCOC(=O)/C=C1/Nc2cc(F)c(F)cc2NC1=O
inactive: [1] -36.1% | [2] 14.1% | [3] 16% | [4] 13.8% | [5] 14.6% | [6] -56%

Nc1c(Cl)ncnc1NCCN1CCOCC1
inactive: [1] -3.85% | [2] 1.9% | [3] 1.55% | [4] -22.1% | [5] -17.5% | [6] -18.4%

O=C(O)C1CCC(C(=O)O)S1 (stereo unspecified)
inactive: [1] 1.85% | [2] -10.4% | [3] -0.85% | [4] -13.1% | [5] 9.9% | [6] 16.1%

C(=C\c1ccc(/C=C/c2ccccc2)nn1)/c1ccccc1
inactive: [1] -5.8% | [2] -3.1% | [3] -1.65% | [4] -21.4% | [5] 0.8% | [6] -2.1%

CCOC(=O)c1c[nH]c2ccccc2c1=O
inactive: [1] 1.65% | [2] -8.95% | [3] -0.35% | [4] -16% | [5] -7.9% | [6] 2.2%

CC(=O)NCC(=O)O
inactive: [1] 3.7% | [2] -8.75% | [3] -35.1% | [4] -7.1% | [5] -9.6% | [6] -10.1%

NC1=C(O)C(=O)C(c2cccc(O)c2)O1 (stereo unspecified)
inactive: [1] -8.1% | [2] -10.1% | [3] 7.9% | [4] -5.05% | [5] 3.2% | [6] 8.45%

COc1cc2c(c(O)c1C)C(=O)CC(c1ccccc1)O2 (stereo unspecified)
inactive: [1] 15.4% | [2] -46.3% | [3] 16% | [4] 2.15% | [5] -4.25% | [6] 11.7%

S=C(Nc1c2c(nc3ccccc13)CCCC2)Nc1c2c(nc3ccccc13)CCCC2
inactive: [1] -14.9% | [2] 9.55% | [3] -0.3% | [4] 9.8% | [5] -17.9% | [6] 12%

CCOC(NC(=O)CC)(C(F)(F)F)C(F)(F)F
inactive: [1] 4.3% | [2] -24.6% | [3] -49.9% | [4] -3.4% | [5] 1.85% | [6] -36.9%

Cn1ccc2c3ccn(C)c3ccc21
inactive: [1] -15.8% | [2] 9.4% | [3] -5.25% | [4] 56.7% | [5] -19.9% | [6] 23.1%

CC1(C)C2CCC(CCOC(=O)COc3ccc(Cl)cc3)C1C2 (stereo unspecified)
inactive: [1] -9.45% | [2] 5.5% | [3] 12.1% | [4] -44.2% | [5] 3.15% | [6] 12.6%

O=NN(CCCl)C(=O)NCCc1cccc[n+]1[O-]
inactive: [1] 2.6% | [2] 14.3% | [3] -14.1% | [4] -5.75% | [5] -2.45% | [6] -57.6%

CCOC(=O)NNC(=O)c1ccccc1N(C)C
inactive: [1] -12.4% | [2] -18.6% | [3] -7.05% | [4] -13.7% | [5] 25.1% | [6] -4.45%

CC1(C)C2CC3C(C2)C31C
inactive: [1] 1% | [2] 3.6% | [3] -10.2% | [4] 5.35% | [5] 1.3% | [6] -0.75%

COc1ccc(-c2cc(O)cc(C)c2N)c(OC)c1OC
inactive: [1] 17.1% | [2] 14.6% | [3] 17.4% | [4] 7.9% | [5] -3.45% | [6] 17.4%

C=CCNC(=S)NCc1ccc(Cl)cc1
inactive: [1] 21.3% | [2] 7.8% | [3] 22.7% | [4] -46.6% | [5] 5.15% | [6] 12.1%

CCC(C)CCC/C=C/CC(=O)NC(CC(=O)O)C(=O)NC(C(=O)NC(CC(=O)O)C(=O)NCC(=O)NC(CC(=O)O)C(=O)NCC(=O)NC(C(=O)NC(C(=O)N1CCCC1C(=O)NC(C)C1NC(=O)C2CCCCN2C1=O)C(C)C)C(C)N)C(C)C(=O)O (stereo not drawn) (X10-D[ξAsp(βξ-Me)]DGDG[ξAbu(3ξ-NH2)]VP-X11; configuration not given here)
inactive: [1] -38.3% | [2] -42.5% | [3] -56.2% | [4] -67.4% | [5] -29.5% | [6] -25.9%

CC(=O)NN
inactive: [1] -5.25% | [2] 0.45% | [3] -0.8% | [4] -1.65% | [5] 11.5% | [6] -16.1%

O=C(CCc1ccco1)CCc1ccco1
inactive: [1] 7.6% | [2] -3.35% | [3] 5.45% | [4] -9.05% | [5] -3.5% | [6] -0.6%

CSCCOC(=O)C1C2CCC(O2)C1C(=O)O (stereo unspecified)
inactive: [1] 11.1% | [2] 10.6% | [3] 1.55% | [4] 9.25% | [5] -0.6% | [6] 17.6%

CCCCCCC(C)OC(=O)CCl (stereo unspecified)
inactive: [1] -0.55% | [2] -6.4% | [3] 2.25% | [4] 6.1% | [5] 1.25% | [6] 0.95%

NC(=O)C(=O)C(c1ccccc1)c1ccccc1
inactive: [1] 0.3% | [2] 4.55% | [3] -1.1% | [4] -4.05% | [5] 7.95% | [6] -8.35%

O=c1[nH]c(=O)n(COCCO)cc1-c1ccccc1
inactive: [1] -8.75% | [2] -5.65% | [3] 1.9% | [4] 5.75% | [5] -1.25% | [6] -2.9%

CC1=C2C(=O)O[C@@H](c3ccoc3)[C@]2(C)CCC1
inactive: [1] 15.3% | [2] -6.8% | [3] 14.1% | [4] -8.9% | [5] 0.35% | [6] 16.6%

Nc1c2ccccc2nc2c(C(=O)Nc3ccc(S(N)(=O)=O)cc3)cccc12
inactive: [1] 16.4% | [2] -8.9% | [3] -1.45% | [4] 19% | [5] -2.45% | [6] 1.05%

O=C1/C(=C\c2ccc(O)cc2)CCC/C1=C/c1ccc(Cl)c(Cl)c1
inactive: [1] -0.5% | [2] 27.4% | [3] 7.15% | [4] 35.5% | [5] -4.85% | [6] 24.6%

OC1C2CCC3C2CC(C(O)(c2ccccc2)c2ccccc2)C13 (stereo unspecified)
inactive: [1] -0.2% | [2] -23.6% | [3] -8.75% | [4] -13.2% | [5] -50% | [6] -15.4%

Clc1ccc(C2OCCCO2)cc1
inactive: [1] -21.1% | [2] 7.8% | [3] -9.7% | [4] 10.2% | [5] -8.4% | [6] -1.65%

CC1(C)C(=O)NC(=O)N1CO
inactive: [1] 27.1% | [2] 2.4% | [3] -5.45% | [4] 19.9% | [5] 14.9% | [6] 20%

Cc1ccc(SCC(CF)OC(C)n2cnc3c(Cl)nc(N)nc32)cc1 (stereo unspecified)
inactive: [1] 14.3% | [2] 1.05% | [3] 30.6% | [4] 39.6% | [5] 41.7% | [6] -36.7%

CC(=O)OC(c1ccc2c(c1)OCO2)C(C)(C)C (stereo unspecified)
inactive: [1] 17% | [2] 14.9% | [3] -7.3% | [4] -33.5% | [5] 8.7% | [6] 7.9%

O=S(=O)(SSS(=O)(=O)c1ccc(Cl)c(Cl)c1)c1ccc(Cl)c(Cl)c1
inactive: [1] 7.8% | [2] 4.05% | [3] 5.85% | [4] -3.45% | [5] 3.65% | [6] 11.7%

CSC1=C(c2ccc(Cl)cc2)SC(N2CCCCC2)N1c1ccc([N+](=O)[O-])cc1 (stereo unspecified)
inactive: [1] 0.55% | [2] -0.05% | [3] 1.7% | [4] 5.2% | [5] 5.4% | [6] 4.9%

N#Cc1ccccc1C#N
inactive: [1] -0.8% | [2] -5% | [3] -7.7% | [4] -13.9% | [5] -4.7% | [6] -0.4%

CC(C)C(N)=O
inactive: [1] 5.1% | [2] -0.1% | [3] -7.15% | [4] -3% | [5] 12.1% | [6] -9.25%

Cc1ccc(N=C2c3cc([N+](=O)[O-])ccc3-c3ccc([N+](=O)[O-])cc32)cc1
inactive: [1] 15.1% | [2] -10.1% | [3] 0.35% | [4] -18.1% | [5] -4% | [6] -2.25%

COc1cc2c(cc1OC)C(O)C(O)(CO)C(C(=O)O)C2c1cc(OC)c(OC)c(OC)c1 (stereo unspecified)
inactive: [1] 24.4% | [2] -10.3% | [3] 12.1% | [4] 18.2% | [5] 25.1% | [6] 22.7%

COc1cc(C2c3cc4c(cc3OC(C)(N3CCCC3)C2C)OCO4)cc(OC)c1OC (stereo unspecified)
inactive: [1] -25.4% | [2] 6.95% | [3] -9.8% | [4] 14.2% | [5] -2.55% | [6] 0.25%

COc1cc(/C=C/C(=O)N[C@@H]2C(=O)N3[C@@H]2SC(C)(C)[C@@H]3C(=O)O)ccc1O
inactive: [1] -7.45% | [2] -11.2% | [3] -7.9% | [4] -1.55% | [5] -15.2% | [6] 6.65%

CCC(C)OC(=Nc1ccccc1)c1ccccc1 (stereo unspecified)
inactive: [1] -4.05% | [2] 5.95% | [3] -4.5% | [4] 15.7% | [5] -6.7% | [6] 2.4%
